Measurements published in the supplement of paper PMC9262897, “Low-cost anti-mycobacterial drug discovery using engineered E. coli” (Nature Communications, 2022).
Where a name gives a salt, the structure may show the parent alone. ± gives the standard deviation of the averaged measurements.

Test system: E. coli TESEC Alr+ wild-type control
Assay: growth (OD600 after 10 h); higher = more growth (less inhibition)
Conditions: compound 0.1 mM; raw OD600 reference: median of DMSO wells 0.49, cell-free background 0.052
Procedure: (§1)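 TESEC Mtb Alr E. coli (ΔaraC ΔtolC ΔentC Δalr ΔdadX, arabinose-inducible Mtb Alr) or the Alr+ wild-type control strain, grown in defined M9-fructose medium without D-alanine in 96-well plates with Prestwick library compounds at 0.1 mM and 1% DMSO. Low Alr induction is 0.1 µM arabinose and high induction is 10 mM arabinose.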

SMILES | growth
CCC(NC(C)C)C(O)c1ccc(O)c(O)c1 (configuration not stated) [Isoetharine mesylate salt] | 0.64 ± 0.039
C[C@H]1O[C@@H](O[C@H]2[C@@H](O)C[C@H](O[C@H]3[C@@H](O)C[C@H](O[C@H]4CC[C@@]5(C)[C@H](CC[C@@H]6[C@@H]5C[C@@H](O)[C@]5(C)[C@@H](C7=CC(=O)OC7)CC[C@]65O)C4)O[C@@H]3C)O[C@@H]2C)C[C@H](O)[C@@H]1O [Digoxin] | 0.617 ± 0.038
CC(C)(O/N=C(\C(=O)N[C@@H]1C(=O)N2C(C(=O)[O-])=C(C[n+]3ccccc3)CS[C@H]12)c1csc(N)n1)C(=O)O [Ceftazidime pentahydrate] | 0.0473 ± 0.00053
Cc1cccc(C)c1NC(=O)C(C)N (configuration not stated) [Tocainide hydrochloride] | 0.483 ± 0.061
CCCCNc1cc(C(=O)O)cc(S(N)(=O)=O)c1Oc1ccccc1 [Bumetanide] | 0.492 ± 0.048
CCCSc1ccc2[nH]c(NC(=O)OC)nc2c1 [Albendazole] | 0.48 ± 0.013
O=c1[nH]cc(F)c(=O)[nH]1 [5-fluorouracil] | 0.556 ± 0.066
CCN(CC)CCOC(=O)C(c1ccccc1)c1ccccc1 [Adiphenine hydrochloride] | 0.494 ± 0.04
CCCCc1cc2ccccc2c(OCCN(C)C)n1 [Dimethisoquin hydrochloride] | 0.444 ± 0.022
Nc1ccc(S(=O)(=O)Nc2nccs2)cc1 [Sulfathiazole] | 0.5194 ± 0.0026
Nc1c2c(nc3ccccc13)CCCC2 [Tacrine hydrochloride] | 0.513 ± 0.063
O=C(O)c1cc(/N=N/c2ccc(S(=O)(=O)Nc3ccccn3)cc2)ccc1O [Sulfasalazine] | 0.473 ± 0.032
Oc1c(Cl)cc(Cl)c(Cl)c1Cc1c(O)c(Cl)cc(Cl)c1Cl [Hexachlorophene] | 0.05693 ± 0.00042
CC(C)(C)NC(=O)[C@@H]1C[C@@H]2CCCC[C@@H]2CN1C[C@@H](O)[C@H](Cc1ccccc1)NC(=O)[C@H](CC(N)=O)NC(=O)c1ccc2ccccc2n1 [Saquinavir mesylate] | 0.0807 ± 0.0042
CN1CCN(C2=Nc3cc(Cl)ccc3Nc3ccccc32)CC1 [Clozapine] | 0.502 ± 0.044
COc1ccc(C2CNC(=O)C2)cc1OC1CCCC1 (configuration not stated) [Rolipram] | 0.623 ± 0.011
C[C@H](Cc1cc2c(c(C(N)=O)c1)N(CCCO)CC2)NCCOc1ccccc1OCC(F)(F)F [Silodosin] | 0.442 ± 0.056
COCCCOc1ccnc(C[S+]([O-])c2nc3ccccc3[nH]2)c1C (configuration not stated) [Rabeprazole Sodium salt] | 0.375 ± 0.0068
O=C(O)c1cccnc1Nc1cccc(C(F)(F)F)c1 [Niflumic acid] | 0.206 ± 0.046
C[C@]12CC[C@@H]3c4ccc(O)cc4C[C@@H](CCCCCCCCC[S+]([O-])CCCC(F)(F)C(F)(F)F)[C@H]3[C@@H]1CC[C@@H]2O (some centres not stated) [Fulvestrant] | 0.439 ± 0.024
CC(C)(C)NCC(O)COc1cccc2c1CC(O)C(O)C2 (configuration not stated) [Nadolol] | 0.493 ± 0.12
CCc1cccc(CC)c1NC(=O)CN(CC(=O)O)CC(=O)O [Etifenin] | 0.603 ± 0.11
CCC(=O)[C@@]1(C)[C@H](C)C[C@H]2[C@@H]3CCC4=CC(=O)C=C[C@]4(C)[C@H]3[C@@H](O)C[C@@]21C [Rimexolone] | 0.459 ± 0.021
Cc1cn([C@H]2C[C@H](N=[N+]=[N-])[C@@H](CO)O2)c(=O)[nH]c1=O [Zidovudine, AZT] | 0.199 ± 0.0087
O=C(CCCCCCC(=O)Nc1ccccc1)NO [Vorinostat] | 0.495 ± 0.099
CN/C(=N\CCSCc1nc[nH]c1C)NC#N [Cimetidine] | 0.545 ± 0.0056
O=C(N[C@H](CO)[C@H](O)c1ccc([N+](=O)[O-])cc1)C(Cl)Cl [Chloramphenicol] | 0.05047 ± 0.0005

Test system: E. coli TESEC Mtb Alr
Assay: as above
Conditions: arabinose 100 nM; compound 0.1 mM; raw OD600 reference: median of DMSO wells 0.413, cell-free background 0.052
Procedure: as §1

SMILES | growth
N=c1nc(N2CCCCC2)cc(N)n1O [Minoxidil] | 0.406 ± 0.0072
CC(=O)NC[C@H]1CN(c2ccc(N3CCOCC3)c(F)c2)C(=O)O1 [Linezolid] | 0.135 ± 0.055
CC(O)(P(=O)(O)O)P(=O)(O)O [Etidronic acid, disodium salt] | 0.415 ± 0.021
COc1ccc2cc([C@@H](C)C(=O)O)ccc2c1 [(R) -Naproxen sodium salt] | 0.408 ± 0.0092
NC1CCN(c2nc3c(cc2F)c(=O)c(C(=O)O)cn3-c2ccc(F)cc2F)C1 (configuration not stated) [Tosufloxacin hydrochloride] | 0.05307 ± 0.00025
O=C(NCCNCC(O)COc1ccc(O)cc1)N1CCOCC1 (configuration not stated) [Xamoterol hemifumarate] | 0.405 ± 0.016
Cc1cc2cc3c(C)cc(=O)oc3c(C)c2o1 [Trioxsalen] | 0.4096 ± 0.0037
CCCCC(=O)O[C@H]1CC[C@H]2[C@@H]3CCc4cc(O)ccc4[C@H]3CC[C@]12C [Estradiol Valerate] | 0.436 ± 0.018
CCCc1ncc(C[n+]2ccccc2C)c(N)n1 [Amprolium hydrochloride] | 0.407 ± 0.016
COC1=C(OC)C(=O)C(CCCCCCCCCCO)=C(C)C1=O [Idebenone] | 0.139 ± 0.087
CC(N/C(=N\C#N)Nc1ccncc1)C(C)(C)C (configuration not stated) [Pinacidil] | 0.405 ± 0.012
C[C@H]1C[C@H]2[C@@H]3CCC4=CC(=O)C=C[C@]4(C)[C@@]3(F)[C@@H](O)C[C@]2(C)[C@@]1(O)C(=O)CO [Betamethasone] | 0.406 ± 0.0084
Fc1ccc(C(c2ccc(F)cc2)N2CCN(C/C=C/c3ccccc3)CC2)cc1 [Flunarizine dihydrochloride] | 0.318 ± 0.037
CCC(NC(C)C)C(O)c1ccc(O)c(O)c1 (configuration not stated) [Isoetharine mesylate salt] | 0.401 ± 0.032
C[C@H]1O[C@@H](O[C@H]2[C@@H](O)C[C@H](O[C@H]3[C@@H](O)C[C@H](O[C@H]4CC[C@@]5(C)[C@H](CC[C@@H]6[C@@H]5C[C@@H](O)[C@]5(C)[C@@H](C7=CC(=O)OC7)CC[C@]65O)C4)O[C@@H]3C)O[C@@H]2C)C[C@H](O)[C@@H]1O [Digoxin] | 0.414 ± 0.0055
CC(C)(O/N=C(\C(=O)N[C@@H]1C(=O)N2C(C(=O)[O-])=C(C[n+]3ccccc3)CS[C@H]12)c1csc(N)n1)C(=O)O [Ceftazidime pentahydrate] | 0.0467 ± 0.002
Cc1cccc(C)c1NC(=O)C(C)N (configuration not stated) [Tocainide hydrochloride] | 0.4 ± 0.015
CCCCNc1cc(C(=O)O)cc(S(N)(=O)=O)c1Oc1ccccc1 [Bumetanide] | 0.426 ± 0.0046
CCCSc1ccc2[nH]c(NC(=O)OC)nc2c1 [Albendazole] | 0.428 ± 0.01
O=c1[nH]cc(F)c(=O)[nH]1 [5-fluorouracil] | 0.359 ± 0.041

SMILES | growth
CCN(CC)CCOC(=O)C(c1ccccc1)c1ccccc1 [Adiphenine hydrochloride] | 0.414 ± 0.0051
CCCCc1cc2ccccc2c(OCCN(C)C)n1 [Dimethisoquin hydrochloride] | 0.3984 ± 0.0029
Nc1ccc(S(=O)(=O)Nc2nccs2)cc1 [Sulfathiazole] | 0.422 ± 0.013
Nc1c2c(nc3ccccc13)CCCC2 [Tacrine hydrochloride] | 0.41 ± 0.01
O=C(O)c1cc(/N=N/c2ccc(S(=O)(=O)Nc3ccccn3)cc2)ccc1O [Sulfasalazine] | 0.431 ± 0.0053
Oc1c(Cl)cc(Cl)c(Cl)c1Cc1c(O)c(Cl)cc(Cl)c1Cl [Hexachlorophene] | 0.063 ± 0.0035
CC(C)(C)NC(=O)[C@@H]1C[C@@H]2CCCC[C@@H]2CN1C[C@@H](O)[C@H](Cc1ccccc1)NC(=O)[C@H](CC(N)=O)NC(=O)c1ccc2ccccc2n1 [Saquinavir mesylate] | 0.273 ± 0.11
CN1CCN(C2=Nc3cc(Cl)ccc3Nc3ccccc32)CC1 [Clozapine] | 0.41 ± 0.0084
COc1ccc(C2CNC(=O)C2)cc1OC1CCCC1 (configuration not stated) [Rolipram] | 0.4 ± 0.013
C[C@H](Cc1cc2c(c(C(N)=O)c1)N(CCCO)CC2)NCCOc1ccccc1OCC(F)(F)F [Silodosin] | 0.407 ± 0.011
COCCCOc1ccnc(C[S+]([O-])c2nc3ccccc3[nH]2)c1C (configuration not stated) [Rabeprazole Sodium salt] | 0.357 ± 0.011
O=C(O)c1cccnc1Nc1cccc(C(F)(F)F)c1 [Niflumic acid] | 0.244 ± 0.066
C[C@]12CC[C@@H]3c4ccc(O)cc4C[C@@H](CCCCCCCCC[S+]([O-])CCCC(F)(F)C(F)(F)F)[C@H]3[C@@H]1CC[C@@H]2O (some centres not stated) [Fulvestrant] | 0.413 ± 0.03
CC(C)(C)NCC(O)COc1cccc2c1CC(O)C(O)C2 (configuration not stated) [Nadolol] | 0.408 ± 0.011
CCc1cccc(CC)c1NC(=O)CN(CC(=O)O)CC(=O)O [Etifenin] | 0.412 ± 0.012
CCC(=O)[C@@]1(C)[C@H](C)C[C@H]2[C@@H]3CCC4=CC(=O)C=C[C@]4(C)[C@H]3[C@@H](O)C[C@@]21C [Rimexolone] | 0.414 ± 0.019
Cc1cn([C@H]2C[C@H](N=[N+]=[N-])[C@@H](CO)O2)c(=O)[nH]c1=O [Zidovudine, AZT] | 0.166 ± 0.012
O=C(CCCCCCC(=O)Nc1ccccc1)NO [Vorinostat] | 0.415 ± 0.01
CN/C(=N\CCSCc1nc[nH]c1C)NC#N [Cimetidine] | 0.409 ± 0.0072
O=C(N[C@H](CO)[C@H](O)c1ccc([N+](=O)[O-])cc1)C(Cl)Cl [Chloramphenicol] | 0.0561 ± 0.0036
